Here are results for 29 molecules from PubChem BioAssay (EPA / NIEHS).

Where “and” joins values, the source holds several entries; their conditions need not be identical. Equal entries are not always repeated. Inconclusive results are not listed. A structure can be active in one record and inactive in another. Calls of active or inactive are those of the source. The calls were made as follows, unless noted: active = hit-call score of the fitted dose curve at least 0.9, where 1 is the maximum; inactive = score below 0.9.

Assay [1] is described as follows: ATG_TCF_b_cat_CIS: Attagene CIS-FACTORIAL HepG2 Assay for human T-Cell-Factor with beta-catenin (TCF/b-cat) (AID 2282965). The settings on record: HepG2 TCF/beta-catenin cis-reporter transcription, actives raise or lower the signal. An outline of the steps:
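HepG2 cells transiently transfected with cis-promoter-driven multiplexed reporter units; reporter mRNA measured 24 h after dosing by RT-PCR, FAM labelling, HpaI digestion and capillary electrophoresis. Bidirectional fitting relative to DMSO baseline.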

Assay [2] is described as follows: ATG_TAL_CIS: Attagene CIS-FACTORIAL HepG2 Assay for human TAL Basal Promoter (AID 2282966).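 Also: background control endpoint measuring basal TAL promoter reporter mRNA not a specific factor.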 The settings on record: HepG2 Attagene cis-factorial TAL promoter reporter; actives raise or lower the signal. An outline of the steps:
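Fluorescence of labelled reporter cDNA fragments, resolved by capillary electrophoresis, gave the readout. Human HepG2 liver cells carried transiently transfected cis-element reporter units and were treated for 24 hours; activity was fitted bidirectionally against DMSO.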

Assay [3] deals with X-box-binding protein 1 (Homo sapiens) (UniProt P17861). The assay is described as follows: ATG_Xbp1_CIS: Attagene CIS-FACTORIAL HepG2 Assay for human X-box Binding Protein 1 (XBP1) (AID 2282972). The settings on record: HepG2 XBP1 cis-element reporter, Attagene multiplex; actives raise or lower the signal. An outline of the steps: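 HepG2 cells transiently transfected with multiple cis-element reporter units report endogenous TF activity; 24 h exposure, then reporter mRNA measured by RT-PCR, 6-FAM labelling, HpaI digestion and capillary electrophoresis. Bidirectional fitting versus DMSO.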
Sequence of X-box-binding protein 1 (Homo sapiens) (P17861 whole entry, looked up): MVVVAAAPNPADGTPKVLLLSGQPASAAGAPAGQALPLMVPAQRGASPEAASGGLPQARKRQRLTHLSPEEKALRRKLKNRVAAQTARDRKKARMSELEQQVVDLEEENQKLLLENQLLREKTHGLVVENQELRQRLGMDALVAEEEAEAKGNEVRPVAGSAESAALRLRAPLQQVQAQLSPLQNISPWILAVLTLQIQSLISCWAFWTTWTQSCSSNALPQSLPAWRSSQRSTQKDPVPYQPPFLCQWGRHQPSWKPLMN

Assay [4] in a line: ATG_GAL4_TRANS: Attagene TRANS-FACTORIAL HepG2 Assay for GAL4 (Internal Marker) (AID 2282976; active = hit-call score of the fitted dose curve at least 0.9, where 1 is the maximum). The following applies: HepG2 Attagene TRANS GAL4 internal marker reporter. An outline of the steps: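 First, HepG2 cells were transfected with reporter units under GAL4-UAS control. Next, they were treated with chemical for 24 h. Finally, RNA was reverse-transcribed, PCR-amplified, FAM-labelled and resolved by capillary electrophoresis, with induction scored against DMSO.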

Assay [5] in a line: ATG_TGFb_CIS: Attagene CIS-FACTORIAL HepG2 Assay for human Transforming Growth Factor (TGF) (AID 2282967). The following applies: HepG2 Attagene CIS TGFb reporter, mRNA transcription; actives raise or lower the signal. An outline of the steps: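 Cells were dosed for 24 hours, after which total RNA was reverse-transcribed and reporter sequences amplified, labeled and sized by capillary electrophoresis. Activity was fitted in both directions against DMSO.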

The nature of assay [6]: ATG_VDRE_CIS: Attagene CIS-FACTORIAL HepG2 Assay for human Vitamin D Receptor Element (VDRE) (AID 2282968). The following applies: HepG2 VDRE cis-reporter transcription, actives raise or lower the signal. An outline of the steps:
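Transiently transfected HepG2 cells carrying cis-regulated reporter transcription units were exposed for 24 h. Reporter mRNA was measured by RT-PCR with fluorescent labelling and capillary electrophoresis, and fitted in both directions against DMSO.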

Assay [7] deals with Nuclear receptor subfamily 1 group I member 3 (Homo sapiens) (UniProt Q14994). The assay is described as follows: ATG_CAR_TRANS: Attagene TRANS-FACTORIAL HepG2 Assay for human Constitutive Androstane Receptor (CAR) (AID 2282969; active = hit-call score of the fitted dose curve at least 0.9, where 1 is the maximum;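 also: activators raise reporter mRNA above DMSO so AC50 marks induction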). The following applies: HepG2 Attagene TRANS-FACTORIAL CAR reporter. An outline of the steps: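 HepG2 cells transiently transfected with GAL4-UAS reporter units; TRANS format reads activity of exogenous chimeric NR-Gal4 protein. After 24 h dosing, reporter mRNA quantified by RT-PCR, 6-FAM labelling and capillary electrophoresis; gain of signal fitted against DMSO.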
Sequence of Nuclear receptor subfamily 1 group I member 3 (Homo sapiens) (Q14994 whole entry, looked up, the tested form may be a part): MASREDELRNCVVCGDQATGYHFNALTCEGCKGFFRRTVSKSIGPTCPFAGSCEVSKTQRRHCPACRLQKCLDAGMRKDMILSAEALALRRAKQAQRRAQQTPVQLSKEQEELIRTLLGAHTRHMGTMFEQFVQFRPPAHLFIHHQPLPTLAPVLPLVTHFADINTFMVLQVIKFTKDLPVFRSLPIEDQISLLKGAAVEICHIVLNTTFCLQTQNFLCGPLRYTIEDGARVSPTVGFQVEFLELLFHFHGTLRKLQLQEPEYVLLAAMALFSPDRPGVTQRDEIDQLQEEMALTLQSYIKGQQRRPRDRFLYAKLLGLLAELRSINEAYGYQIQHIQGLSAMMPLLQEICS

Assay [8] concerns the target Estrogen receptor (Homo sapiens) (UniProt P03372). As to the kind of experiment: ATG_ERa_TRANS: Attagene TRANS-FACTORIAL HepG2 Assay for human Estrogen Receptor alpha (ERa) (AID 2282970; active = hit-call score of the fitted dose curve at least 0.9, where 1 is the maximum). The following applies: HepG2 Attagene TRANS ERa GAL4 reporter, mRNA. An outline of the steps: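 Human liver HepG2, transient transfection of multiple GAL4-UAS reporter units; TRANS format (exogenous NR-Gal4 chimera). 24 h dosing. Readout: reporter mRNA, RT-PCR, 6-FAM primer extension, HpaI digest, capillary electrophoresis. Positive direction vs DMSO.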

The nature of assay [9]: ATG_M_19_TRANS: Attagene TRANS-FACTORIAL HepG2 Assay for M19 Transcription Factor (Internal Marker) (AID 2282974; active = hit-call score of the fitted dose curve at least 0.9, where 1 is the maximum). The following applies: HepG2 Attagene TRANS-FACTORIAL M19 internal marker reporter. An outline of the steps: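 Transfected HepG2 (GAL4-UAS MRTUs), 24 h compound, TriZol RNA, DNase-treated RT, reporter PCR, FAM label, HpaI digest, CE fluorescence; gain vs DMSO.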

Assay [10] concerns the target Steroid hormone receptor ERR1 (Homo sapiens) (UniProt P11474). The assay is described as follows: ATG_ERRa_TRANS: Attagene TRANS-FACTORIAL HepG2 Assay for human Estrogen-Related Receptor alpha (ERRa) (AID 2282971; active = hit-call score of the fitted dose curve at least 0.9, where 1 is the maximum). The following applies: HepG2 Attagene TRANS reporter, ERRa transactivation. An outline of the steps: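 Reporter transcript induction was quantified by RT-PCR and capillary electrophoresis of FAM-labelled, HpaI-cut products after 24 h treatment of HepG2 cells carrying transiently transfected GAL4-UAS reporter units and an exogenous ERRa-Gal4 fusion; activity scored as increase over DMSO.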

Sequence of Estrogen receptor (Homo sapiens) (P03372 whole entry, looked up, the tested form may be a part): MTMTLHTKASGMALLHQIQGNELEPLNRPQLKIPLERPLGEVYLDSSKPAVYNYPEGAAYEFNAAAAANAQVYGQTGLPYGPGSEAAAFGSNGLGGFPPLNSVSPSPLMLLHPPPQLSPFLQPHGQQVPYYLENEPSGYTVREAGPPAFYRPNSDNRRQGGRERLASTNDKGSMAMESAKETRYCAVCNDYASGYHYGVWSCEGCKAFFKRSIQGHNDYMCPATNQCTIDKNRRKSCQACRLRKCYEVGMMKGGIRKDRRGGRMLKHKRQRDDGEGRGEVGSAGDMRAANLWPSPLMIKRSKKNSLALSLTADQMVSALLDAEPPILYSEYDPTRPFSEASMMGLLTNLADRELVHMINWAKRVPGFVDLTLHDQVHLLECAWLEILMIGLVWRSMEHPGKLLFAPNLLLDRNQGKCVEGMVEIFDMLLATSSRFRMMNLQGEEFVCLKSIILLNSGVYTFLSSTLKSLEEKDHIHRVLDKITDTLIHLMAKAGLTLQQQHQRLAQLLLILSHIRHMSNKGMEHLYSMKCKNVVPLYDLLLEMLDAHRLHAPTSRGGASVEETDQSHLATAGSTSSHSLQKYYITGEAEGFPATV
Sequence of Steroid hormone receptor ERR1 (Homo sapiens) (P11474 whole entry, looked up, the tested form may be a part): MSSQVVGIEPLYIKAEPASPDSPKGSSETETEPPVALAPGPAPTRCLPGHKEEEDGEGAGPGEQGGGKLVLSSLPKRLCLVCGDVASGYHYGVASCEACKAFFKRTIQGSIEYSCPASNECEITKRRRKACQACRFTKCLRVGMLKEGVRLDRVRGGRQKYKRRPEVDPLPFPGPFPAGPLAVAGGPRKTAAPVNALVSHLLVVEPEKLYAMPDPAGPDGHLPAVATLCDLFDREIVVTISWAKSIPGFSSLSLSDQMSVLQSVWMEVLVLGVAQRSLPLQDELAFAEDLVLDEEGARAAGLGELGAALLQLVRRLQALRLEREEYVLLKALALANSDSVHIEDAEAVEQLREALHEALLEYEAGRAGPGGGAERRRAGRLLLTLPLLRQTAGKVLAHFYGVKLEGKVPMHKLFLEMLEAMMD

For the molecule `C#C[C@]1(O)CC[C@H]2[C@@H]3CCc4cc(O)ccc4[C@H]3CC[C@@]21C`, the AC50 in assay [1] is 19.2 µM (active) and 19.8 µM (active); in assay [2], 152 µM (active) and 78.2 µM (active); in assay [3], 59.6 µM (active) [middle of 4 runs]. Also, the molecule was called inactive in assay [1], in [2], in assay [3] and in assay [4].

Turning to `C=CCOC(=O)/C=C\C(=O)OCC=C`, the figures for the AC50 in assay [1], in [6] and in assay [3] were 15.1 µM (active), 27 µM (active) and 26.5 µM (active), respectively. Moreover, the molecule was called inactive in assay [2], in assay [5], in [7], in assay [8] and in assay [9].

With `N=C1N=C(N)c2ccccc21`, the result in assay [1], in [2], in assay [5], in assay [6], in assay [7] and in assay [3] was inactive. For the same molecule, the result in assay [9] was inactive. For the same molecule, the AC50 in assay [8] is 100 µM (active).

For `c1ccc2c(c1)-c1ccc3ccc4cccc5cc-2c1c3c45`, the molecule was called inactive in [1], in assay [2], in [5], in [6], in assay [7] and in [3]. Besides, the AC50 in [8] was 0.422 µM (active).

Take `O=C(c1ccc(OCCN2CCCCC2)cc1)c1c(-c2ccc(O)cc2)sc2cc(O)ccc12`: the concentration at half-maximal activity (AC50) is 11.1 µM (active) and 15.5 µM (active) in assay [1]; 20.4 µM (active) and 11.1 µM (active) in assay [2]; 11.1 µM (active) and 8.64 µM (active) and 12 µM (active) in [3]. Moreover, the result in assay [1], in [2], in [6], in [3] and in [9] was inactive.

On to `CC=CC(=O)C1=C(C)C=CCC1(C)C`, for which the outcome in [1], in assay [2], in assay [5], in assay [6], in assay [7] and in assay [10] was inactive. Besides, the molecule was classed as inactive in assay [3], in assay [9] and in assay [4].

For `CC(C)(C)c1ccc(S)cc1`, the outcome in assay [1], in assay [2], in assay [5], in assay [6], in assay [7] and in [8] was inactive. In addition, the molecule was classed as inactive in assay [3] and in assay [4].

As for `C=CC(C)CCCC(C)(C)O` (stereo not drawn), the call in assay [1], in assay [2], in assay [5], in [6], in assay [7] and in assay [3] was inactive.

For `CC(=O)c1ccc2ccccc2c1`, the molecule was called inactive in assay [1], in [2], in assay [5], in [6], in [7] and in assay [3]. Moreover, the molecule was called inactive in [9] and in [4]. Besides, in assay [8], the AC50 was 42.4 µM (active).

Regarding `Cc1cc(N)n(-c2ccccc2)n1`, the outcome in [1], in assay [2], in [5], in assay [6], in assay [7] and in [10] was inactive. Further, the result in assay [3] was inactive.

As for `CC1COC(=O)O1` (stereo not drawn), the molecule was classed as inactive in assay [1], in assay [2], in assay [5], in [6], in [7] and in assay [10]. For the same molecule, in [4], the call was inactive. Moreover, the AC50 in [3] is 0.0103 µM (active).

Turning to `O=C1CCCCCCCCCCCC(=O)OCCO1`, the molecule was called inactive in assay [1], in [2], in [5], in assay [6], in [7] and in assay [10]. Besides, the result in assay [3] was inactive.

In the case of `C=CC(C)(CCC=C(C)C)OC(=O)CC` (stereo not drawn), the molecule was classed as inactive in assay [1], in assay [2], in [5], in assay [6], in assay [7] and in assay [8]. Also, the molecule was classed as inactive in assay [3], in assay [9] and in assay [4].

In the case of `CC12CCC(C1)C(C)(C)C2O` (stereo not drawn), the result in [1], in [2], in assay [5], in assay [6], in [7] and in [8] was inactive. In addition, the molecule was called inactive in assay [3] and in [4].

`CC(C)COC(=O)c1ccccc1O`: the call in assay [1], in assay [2], in [5], in assay [6], in assay [7] and in assay [8] was inactive. The result in [3] and in [4] was inactive.

Regarding `CC(=O)C1C(=O)C=C(C)OC1=O` (stereo not drawn), the call in assay [1], in assay [2], in [5], in assay [6], in [7] and in assay [3] was inactive. In [9], the call was inactive.

Take `CCNC(=S)NCC`: the molecule was classed as inactive in assay [1], in [2], in assay [5], in [6], in assay [7] and in [3].

In the case of `CN(C)C`, the molecule was called inactive in assay [1], in [2], in [5], in assay [6], in [7] and in assay [8]. For the same molecule, the result in [3], in assay [9] and in assay [4] was inactive.

For `CC(=O)c1ccc(O)cc1`, the outcome in [1], in assay [2], in assay [5], in assay [6], in assay [7] and in assay [8] was inactive. In addition, the call in assay [3] and in assay [4] was inactive.

On to `CCCCC(CC)COCCO` (stereo not drawn), for which the molecule was called inactive in [1], in [2], in assay [5], in [6], in assay [7] and in assay [8]. The outcome in [3] and in assay [4] was inactive.

With `COC(=O)c1cccc(C(=O)OC)c1`, the outcome in assay [1], in assay [2], in assay [5], in [6], in [7] and in [8] was inactive. For the same molecule, the molecule was classed as inactive in assay [3] and in assay [4].

`C=COCC1CCC(COC=C)CC1` (stereo not drawn): the result in assay [1], in assay [2], in [5], in assay [6], in [7] and in assay [8] was inactive. Moreover, the result in assay [3], in assay [9] and in assay [4] was inactive.

Regarding `O=c1cc[nH]cc1`, the result in assay [1], in [2], in [6], in assay [7] and in assay [3] was inactive. Further, the AC50 in [5] was 0.0823 µM (active).

For `C=C(C)C(=O)OCCN(C)C`, the result in assay [1], in [2], in [5], in assay [6], in assay [7] and in assay [8] was inactive. The outcome in [3], in assay [9] and in assay [4] was inactive.

Take `CC1(C)[C@H](C=C(Cl)Cl)[C@H]1C(=O)OCc1cccc(Oc2ccccc2)c1`: the call in [1], in [2], in assay [5], in assay [7], in assay [3] and in [9] was inactive. Moreover, the molecule was called inactive in assay [4]. Besides, the AC50 in assay [6] is 4.62 µM (active); in assay [8], 8.45 µM (active).

In the case of `CCCCCCCCCCCCS`, the molecule was classed as inactive in [1], in assay [2], in [5], in assay [7], in assay [8] and in [3]. The outcome in [4] was inactive. For the same molecule, the AC50 in [6] is 42.5 µM (active).

With `CC/C=C\CCOC(C)OCC` (stereo not drawn), the molecule was classed as inactive in assay [1], in assay [2], in [5], in [6], in assay [7] and in assay [8]. Moreover, the molecule was classed as inactive in assay [3] and in [4].

As to `CC(C)(C)c1cc(CCC(=O)OCCSCCOC(=O)CCc2cc(C(C)(C)C)c(O)c(C(C)(C)C)c2)cc(C(C)(C)C)c1O`, the molecule was called inactive in assay [1], in [2], in [5], in [6], in [7] and in [10]. In [3], the call was inactive.

Consider `CCOC(=O)C=Cc1ccccc1`, for which the result in assay [1], in assay [2], in assay [5], in assay [6], in assay [7] and in assay [8] was inactive. Further, the result in assay [3], in assay [9] and in [4] was inactive.
